Test results reported in article PMC12136788.
Where a chain is given by its changes, count along the chain named. In all, about 24,000 sequences were measured (“enrichment r”: median about 0.99, highest 2% from about 3.7 on). This excerpt belongs to a sample that is enriched for the highest values.

T1: UNK ZnF1-3 (human, UniProt Q9C0B0 31-174)
T1 sequence: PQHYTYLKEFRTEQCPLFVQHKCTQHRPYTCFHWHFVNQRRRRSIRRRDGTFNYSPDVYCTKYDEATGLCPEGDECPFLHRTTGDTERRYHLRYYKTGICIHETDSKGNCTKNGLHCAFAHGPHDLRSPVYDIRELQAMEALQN

B1: chr2:217001844:217001845:+_ENSG00000079246_ENST00000392132|hu_hu|hu_hu_hu_mus_False|18_28 (ssRNA)
RNA: GGGAGUUCUACAGUCCGACGAUCACCAACUUGAGGAUUAGAUCUUUUGUCAUAAGCAUAUCGGACGAUGGCGACCAUGUUUAACUCAUCCAAAGCAUGAACGAGAGAGGAAAGUGCAACUGCAGCUGCCUCAUCAUCCUUUGCCAACAGAGGAUUGAGCAUCA
B2: 7301359_7301479_2013_3pUTR_ENSMUSG00000024764_ENSMUST00000025675|mouse|control|control (ssRNA)
RNA: GGGAGUUCUACAGUCCGACGAUCGACACCCAUGACAGGAAAGCAGUGGUACGCCACUGAAAGGCAUCCCAGGGGUGCCAAGACAGUGGCACGAGUGCCUCAUUGAGGCGGUGAGGGGUGGGGCUCGGGAGAACAGGCAAAGGGCAACAGAGGAUUGAGCAUCA
B3: chr12:39756943:39756944:-_ENSG00000139116_ENST00000544797|hu_mus|hu_hu_hu_mus_False|8_28 (ssRNA)
RNA: GGGAGUUCUACAGUCCGACGAUCGGUUUGGCUGUUACCCCCAAGGGAAUCCUGCAAGAGUCUUGUCAGCUUAGAGUCUCUGUAAGGGACAUGGGUGGCUCUCUUGCUCUUGUCUCCCAAGGCGCUGAUUACAUUGCCAAGAGCCAACAGAGGAUUGAGCAUCA
B4: chr5:128440902:128440903:+_ENSG00000066583_ENST00000173527|hu_mus|hu_hu_hu_mus_True|1_58 (ssRNA)
RNA: GGGAGUUCUACAGUCCGACGAUCUUGAACGGUGCUGCCAAGUCCUUUGGGGUAUUGUUCCGUUAUGAUAACUGGAAUUCCUAAAAUCCGAGCUCCUUGCAACAGUCUCUGUCCCACACUAAUGAUGUCCCCAAAGUACUUGAUCAACAGAGGAUUGAGCAUCA
B5: chr11:69466387:69466388:+_ENSG00000110092_ENST00000227507|hu_hu|motif|central (ssRNA)
RNA: GGGAGUUCUACAGUCCGACGAUCACACGUAAAGGAUGGAACCUAAUCCUCUCCCGAGACGCCUCCUUUGUGUUAAUGCCGGUUCUUACAACAGAGAAACAAGUACAUUAAUAUAAAAACGAGUUGAUUAUUGGGGUAUAAAAUCAACAGAGGAUUGAGCAUCA
B6: chr1:46159212:46159213:+_ENSG00000159596_ENST00000372025|hu_mus|hu_hu_hu_mus_True|58_58 (ssRNA)
RNA: GGGAGUUCUACAGUCCGACGAUCUCUGAUCCCUCCCAAGAAAGCUAGGAAACCGGCUCCAUAAGCCAUCUGAGUGAAAGCUAAUAUGGGGAUAUAAGACUUUGUUAUUACCAUGAGAAGUGGGGGAGCAGUAAAGGGGAUUAACAACAGAGGAUUGAGCAUCA
B7: chr13:48835921:48835922:+_ENSG00000136156_ENST00000378565|hu_hu|FALSE|FALSE (ssRNA)
RNA: GGGAGUUCUACAGUCCGACGAUCGAUAUGGGUUAUACAAAUUAGUAACACAAGUUAUUUCUUAAAUUCCAAACAUUUUCUAAAAUAUUAUUACAGCAGAUGCCUAGGAUAUUAAAACAUAAAGGUGGAAAUCAUUCUCUAAAUCAACAGAGGAUUGAGCAUCA
B8: chr11:69466387:69466388:+_ENSG00000110092_ENST00000227507|hu_hu|FALSE|FALSE (ssRNA)
RNA: B5 RNA with G80U, G81A
B9: chr1:109605286:109605287:-_ENSG00000197780_ENST00000461096|hu_mus|hu_hu_hu_mus_True|78_98 (ssRNA)
RNA: GGGAGUUCUACAGUCCGACGAUCAAGUUUCAGAGUAUUCAGUGAUCACCUCUUUAACAAUUGUAAUCCUUAUUAUAAGCUAAGCAGAAUAAUAAUUUAAUACCGUAAGUGAACUACACACAAAGCCUGAACCGCGAAAAUGGUCAACAGAGGAUUGAGCAUCA
B10: chr2:27445747:27445748:+_ENSG00000084774_ENST00000264705|hu_hu|FALSE|FALSE (ssRNA)
RNA: GGGAGUUCUACAGUCCGACGAUCGGAGGCAGGGUCACCAGGCCCAUUACUUAAGAAGAGACCCUCAUACUCUUGGCUGUCUAGUGCAUGGUCCCAGGGUACCACAGUGACCUCAGCCCCACGCUGGCAGAGGCAUCGGAUCUGCAACAGAGGAUUGAGCAUCA
B11: chr9:95013113:95013114:-_ENSG00000196305_ENST00000443024|hu_hu|hu_hu_hu_mus_False|68_88 (ssRNA)
RNA: GGGAGUUCUACAGUCCGACGAUCCUCAGUCAGAAAGGGCGUGUAAGGAGCCAUAAGUCUGCACAGAGAAAGCAGAACACUGAACAGUGUCUCCAGAGCCAUGACACAGUCUUCCACCCCACUCUCACCCUUUAACCUCCUCCUCAACAGAGGAUUGAGCAUCA
B12: 142899929_142900494_654_CDS_ENSMUSG00000031004_ENSMUST00000033310|mouse|control|control (ssRNA)
RNA: GGGAGUUCUACAGUCCGACGAUCAAGGCCCUUGGCAUACACAAAAGAUCUUCUUGAAGCAGUCAUUUUUGAAGCUUUGGUAUCUUGACCUUCCCCAUCAGGGUCAGCACAGAAGCUAUCUCUUGAGGCUCGCCUUGAUGGUUCCAACAGAGGAUUGAGCAUCA
B13: chr12:111890518:111890519:-_ENSG00000204842_ENST00000389154|hu_hu|FALSE|FALSE (ssRNA)
RNA: GGGAGUUCUACAGUCCGACGAUCUUGGAUGUUACAAGAAAUCAACAUAUAUAUUUUAAAAACAAAAUAAAUGAAAUUCUAGUUUUCUGUGCUUCCAGUUGGUAGAAGCAGUAGAAGGGAGGAGGGAAUUUGGCCUUUCGGUUCCAACAGAGGAUUGAGCAUCA
B14: chr15:57879074:57879075:-_ENSMUSG00000022361_ENSMUST00000070143|mus_hu|FALSE|FALSE (ssRNA)
RNA: GGGAGUUCUACAGUCCGACGAUCCAGCUGUCUGAGUGAGGAAAUCAGCUACAUUGCAGCAUUUUGGAAUUACUAAUAAAGCUAUAGUUAAAAAAUAAAAAGUUUAUAAAAAUGAAAGCAGCAUGCAUAUUCAAGGCUUUUUCACAACAGAGGAUUGAGCAUCA
B15: chr15:57879074:57879075:-_ENSMUSG00000022361_ENSMUST00000070143|mus_hu|motif|central (ssRNA)
RNA: B14 RNA with U82G, A83G
B16: chr6:136509389:136509390:+_ENSMUSG00000030213_ENSMUST00000032335|mus_hu|FALSE|FALSE (ssRNA)
RNA: GGGAGUUCUACAGUCCGACGAUCAAUAUUAUUAUCAGCUUUAUUUUUCUCAUCCAAUGAGUCUUUACUCUGAAUUUGCUCUAAUUUUUCAUCAGCUCCAUUUUUUUCAAGAAAAUCAUCAUCUUUAUUGCUACUUGGUUCUAUCAACAGAGGAUUGAGCAUCA

What follows are binders tested against T1, UNK ZnF1-3 (assay: nsRBNS (natural sequence RNA bind-n-seq); RBNS binding buffer (assumed for nsRBNS): 25 mM Tris pH 7.5, 150 mM KCl, 3 mM MgCl2, 0.01% Triton X-100, 500 ug/ml BSA, 20 U/ml SUPERase-In, 4 C; UNK is unkempt and MSI1 is Musashi-1; names of the RNAs are library labels; protein concentration not given here; high values mean tight binding).

Binder | binding signal [enrichment R]
B1 | 1.42
B2 | 1.24
B3 | 0.697
B4 | 0.681
B5 | 4.6
B6 | 1.4
B7 | 1.52
B8 | 5
B9 | 0.993
B10 | 1.01
B11 | 1.57
B12 | 0.52
B13 | 1.07
B14 | 7.31
B15 | 6.18
B16 | 0.334
